gsp agonist = agonists of gsp mutant (McCune-Albright syndrome) | gsp mutant cells, cAMP HTRF, 30 min | Potency, µM (doses to about 76.9 µM), for inactives: at the top dose activation (cAMP increase), actives largely listed as activators | 0.13% of 340,000 active | AID 624287; active = well fitted activation curve with a large enough effect; inconclusive = small, poorly fitted or top-dose-only effect, or another doubt; inactive = no such curve, though single readings can be large or run the other way; cell line not stated here;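 note: phosphodiesterase inhibitor Ro 20-1724 added with compounds to block cAMP breakdown; potency is the fitted concentration of half-maximal effect; nearly all actives have a fitted effect of over 60% in size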
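Cells in DMEM/10% FBS with G418 were pretreated with compounds in DMSO plus […] (300 uM stock) for 30 min at 37C. cAMP was measured by HTRF (cAMP-d2 plus anti-cAMP antibody-K) after 30 min at room temperature.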
gsp antagonist = antagonizes gsp, the McCune-Albright syndrome mutation; gsp-mutant cells, cAMP HTRF, 30 min; Potency, µM (doses to about 76.9 µM), inactives show at the highest dose activity change, negative = inhibition, usual class: inhibitors; 0.4% of 340,000 active; calls by dose curve; cell line not stated here;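 note: intracellular cAMP measured with PDE inhibitor Ro 20-1724 present during compound exposure; potency is the fitted concentration of half-maximal effect; % is set by controls: 0 for no effect and ±100 for the full control effect; nearly all actives have a fitted effect of over 65% in size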
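Cells in G418 medium, seeded 16-24 h, 37C; buffer exchange to DPBS + 1 mM CaCl2, 0.5 mM MgCl2, 0.05% BSA; cpds in DMSO + […] (300 uM stock), 30 min 37C; HTRF cAMP detection.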
IL2 activator = activators of IL-2; IL-2 activation reporter assay, cell-based qHTS; stimulated with anti-CD3/CD4/CD28 beads; in transgenic mouse T cells; activation, % (series mostly up to about 46 µM); 0.065% of 360,000 active; AID 652025; in the data active = activation above about 50%; inconclusive = mostly about 30% to 49%; note: 0% is about no effect
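Unstimulated transgenic mouse T cells; 60-min compound exposure; bead-based TCR/CD4/CD28 stimulation; 18 h culture, 37 degrees C; dual fluorescence (EGFP, DsRed) plate cytometry.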
BRCA1 expr act = BRCA1 expression activation; Potency, µM (top dose mostly 46.1 µM), inactives show at the highest dose activation, most hits filed as activators; 1.1% of 380,000 active; MCF7-BRCA1-FFLuc reporter, luminescence, 48 h; response scale: scaled: vehicle 0%, 10 µM genistein 100%; note: potency is the fitted concentration of half-maximal effect; nearly all actives have a fitted effect of over 80% in size
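Luminescence from a BRCA1-driven firefly luciferase in MCF7 cells was read after 48 h compound exposure at 37 C. Data normalized against DMSO and a 10microM genistein activation control, then curve-fitted across the titration.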
mIDH1 inhibitor = blocks human mutant IDH1 R132H enzyme; O75874; IDH1-R132H enzyme, NADPH consumption, diaphorase/resazurin fluorescence; Potency, µM (doses to about 76.6 µM), inactives show at the highest dose activity change, negative = inhibition, actives largely listed as inhibitors; 0.093% of 390,000 active; AID 602179; note: potency is the fitted concentration of half-maximal effect; % is set by controls: 0 for no effect and ±100 for the full control effect; nearly all actives have a fitted effect of over 65% in size
Target sequence (O75874 whole entry R132H, stated change not applied): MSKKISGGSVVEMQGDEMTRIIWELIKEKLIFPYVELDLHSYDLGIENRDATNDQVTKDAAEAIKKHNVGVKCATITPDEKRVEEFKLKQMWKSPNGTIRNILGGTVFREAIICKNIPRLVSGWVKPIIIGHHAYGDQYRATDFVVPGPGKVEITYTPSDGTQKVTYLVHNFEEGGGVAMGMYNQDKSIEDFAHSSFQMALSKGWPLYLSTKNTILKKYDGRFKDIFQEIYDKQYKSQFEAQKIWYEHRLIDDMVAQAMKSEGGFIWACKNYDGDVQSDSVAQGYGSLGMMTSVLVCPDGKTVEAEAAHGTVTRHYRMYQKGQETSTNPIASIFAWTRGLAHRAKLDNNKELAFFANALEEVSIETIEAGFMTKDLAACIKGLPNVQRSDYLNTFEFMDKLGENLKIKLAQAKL
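IDH1-R132H (0.5 ug/mL dispensed) in pH 7.5 Tris buffer was preincubated 30 min with compound, then given a substrate mix of 0.016 mM NADPH and 2 mM alpha-KG for 80 min at room temperature; remaining NADPH was read by diaphorase/resazurin fluorescence.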
The depositor's hits bear a star; [ ] = dose if it differs, or a comment. The list is not random: actives were taken first. Their share in the collection is about 1.5%. Unless noted, calls come from the whole dose curve; as a rule, active = well fitted curve in the direction sought with a large enough effect; inconclusive = small, poorly fitted or top-dose-only effect, or another doubt; inactive = no such curve, though single readings can be large; an effect the other way counts as inactive or inconclusive.

Screening O=C(CN1CCCC1)Nc1ccc(NC(=O)Nc2ccccc2Cl)cc1 returned gsp agonist 22%, gsp antagonist 6%, IL2 activator -1, BRCA1 expr act 11µM* and mIDH1 inhibitor 8%.
For CC(C)(O)[C@H]1Cc2cc3ccc(=O)oc3cc2O1 the results were gsp agonist 38%, gsp antagonist 13%, IL2 activator 0, BRCA1 expr act inconclusive and mIDH1 inhibitor 22%.
Screening C=CCSc1nnc(NC(=O)c2cccc(S(=O)(=O)N(C)c3ccccc3)c2)s1 returned gsp agonist -1%, gsp antagonist 40µM*, IL2 activator 0, BRCA1 expr act -18% and mIDH1 inhibitor 9%.
Screening Cc1cnc(C(=O)Nc2ccccc2-n2cccc2)cn1 returned gsp agonist -35%, gsp antagonist 10%, IL2 activator -1, BRCA1 expr act -37% and mIDH1 inhibitor 9%.
`C=CCn1cccc(C(=O)Nc2ccc(C)c(C)c2)c1=O` gave gsp agonist 24%, gsp antagonist -15%, IL2 activator 1, BRCA1 expr act 3.2µM* and mIDH1 inhibitor -7%.
Cc1ccc(/C=C2/NC(=O)N(Cc3ccccc3)C2=O)s1 was read as gsp agonist -21%, gsp antagonist 8%, IL2 activator 159*, BRCA1 expr act 19% and mIDH1 inhibitor -5%.
`O=C(COc1nc2ccccc2nc1N1CCOCC1)N1CCc2ccccc21` gave gsp agonist -10%[15.4 µM], gsp antagonist 4%, IL2 activator 94*, BRCA1 expr act 0% and mIDH1 inhibitor 1%.
O=C(CSc1nnc(NC(=O)c2ccccc2)s1)NCC1CCCO1 (configuration not stated) was read as gsp agonist 0%, gsp antagonist -5%, IL2 activator 1, BRCA1 expr act 77% and mIDH1 inhibitor 9%.
For CCn1cc(S(=O)(=O)CC(=O)Nc2ccc3c(c2)OCCO3)c2ccccc21 the results were gsp agonist -13%, gsp antagonist 0%, IL2 activator -3, BRCA1 expr act 2% and mIDH1 inhibitor 2%.
O=C(NC1CCCCCCC1)c1cc(F)c(F)cc1Cl was read as gsp agonist 20%, gsp antagonist 7%, IL2 activator 2, BRCA1 expr act 1.8µM* and mIDH1 inhibitor 10%.
`O=C(Cn1ncn2c(cc3cc(F)ccc32)c1=O)NC1CCCCC1` gave mIDH1 inhibitor -1%.
C/C(=N\Nc1cc(N2CCOCC2)ncn1)c1ccccc1 was read as gsp agonist -34%, gsp antagonist -1%, IL2 activator -2, BRCA1 expr act 1.8µM* and mIDH1 inhibitor -7%.
Fc1ccc(OCc2nc(-c3cccs3)no2)cc1 was read as gsp agonist 23%, gsp antagonist 8%, IL2 activator 0, BRCA1 expr act 7.9µM* and mIDH1 inhibitor 0%.
O=C(NNC(=S)NC(=O)c1ccccc1Cl)c1cccc([N+](=O)[O-])c1 was read as gsp agonist 8%[15.4 µM], gsp antagonist -4%, IL2 activator -2, BRCA1 expr act -29% and mIDH1 inhibitor 6%.
COc1ccc2oc(=O)c(C(=O)NCCc3c(C)[nH]c4ccc(Br)cc34)cc2c1 was read as BRCA1 expr act 17% and mIDH1 inhibitor 1%.
CC1CCCN(C(=O)CSc2nnc(-c3cccs3)o2)C1 (configuration not stated) was read as gsp agonist 3%[15.4 µM], gsp antagonist -1%, IL2 activator -5, BRCA1 expr act 103% and mIDH1 inhibitor -4%.
COc1ccc2c(c1)CCc1c(C(=O)N3CCOCC3)noc1-2 was read as gsp agonist 5%, gsp antagonist -7%, IL2 activator -2, BRCA1 expr act 2.8µM* and mIDH1 inhibitor 1%.
`COc1ccc(NC(=O)c2sccc2C)cn1` gave gsp agonist -1%[15.4 µM], gsp antagonist 8%, IL2 activator 0, BRCA1 expr act 7.9µM* and mIDH1 inhibitor 6%.
Screening COc1cccc(C2Nc3ccccc3C(=O)N2c2ccc(F)cc2)c1O (configuration not stated) returned gsp agonist -25%, gsp antagonist -6%, IL2 activator -2, BRCA1 expr act 7.9µM* and mIDH1 inhibitor 0%.
